Measurements published in PubChem BioAssay (NCI).
The panel holds about 83,000 compounds, 20% with a hit somewhere; the sample as a whole holds those more often.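 Cells were grown in 96-well plates and exposed to the test compound at a single concentration for 48 hours; results are reported as percent growth, with values below 10 considered active.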 A number with no mark means an inactive call. Active and inactive are the calls of the source.

Test system: MCF7 breast
Assay: NCI-60 one-dose screen, 48 h (100 = growth as untreated, 0 = no growth, -100 = all killed)
Settings: 10 µM unless noted

SMILES | growth
COc1ccc(C(=O)c2cc(OC)c(OC)c(OC)c2OC)cc1O | 17.5%
O=C(CN1CCN(c2cc3c(cc2F)c(=O)c(C(=O)N/N=C/c2ccccc2O)cn3C2CC2)CC1)N/N=C\c1ccccc1O | 10%
O=c1[nH]c2ccc(Br)cc2c2c1C(c1ccc(Cl)cc1)c1c(ncn3nc(-c4ccco4)nc13)O2 (centres undefined) | 68.7%
Cc1cc(N/N=C/c2nc(-c3ccccc3)oc2C)c2cc(Br)ccc2n1 | 46.2%
C=CCSc1n[nH]c(-c2cccs2)n1 | 101%
COC1=C(OC)C(=O)C(CCCCCCCCCC[P+](c2ccccc2)(c2ccccc2)c2ccccc2)=C(C)C1=O | -49.9% (active)
COc1ccc(C(=O)N2NC(=O)/C(=C/c3ccc(F)cc3)N=C2c2ccccc2)cc1 | 96.6%
C/C=C/C1=CN2C(=O)c3cc(OC4OC(C)C(NC)C(C)(O)C4O)c(C)cc3N=C[C@@H]2C1 (some centres undefined) | 3.78% (active)
Cc1ccc2[nH]c(=O)c3c(c2c1)Oc1ncn2nc(-c4ccco4)nc2c1C3c1ccc(Cl)cc1 (centres undefined) | 86.7%
CCCCCCCCCCCCCCCCCCNC(=O)[C@H]1CSC(c2cccs2)N1 (some centres undefined) | -70.6% (active)
FC(F)(F)c1ccccc1-c1cn2c(ccc3ccccc32)n1 | 77.4%
CCn1c2ccccc2c2cc(NC(=O)Nc3ccc([N+](=O)[O-])cc3C)ccc21 | 35.7%
CCOC(=O)c1cc(C(=O)c2cc(OC)c(OC)c(OC)c2)n2c1ccc1ccccc12 | 12.1%
O=C1c2ccccc2-c2ccccc2C1(Cl)Cl | -88.7% (active)
